# Measured values reported in PubChem BioAssay AID602289 (National Center for Advancing Translational Sciences (NCATS), 2012).
# The whole screen tested about 2,400 compounds, of which about 40 (2%) were called active. Not shown: some 1% with an inconclusive outcome. This is one part of a sample in which actives are shown more often than they occur.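 How the source made its calls: active means inhibition at or above 60%; inconclusive means inhibition from 0% up to below 60%; inactive means no inhibition observed.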
# Experiment: qHTS Assay for Small Molecule Inhibitors of Mitochondrial Division or Activators of Mitochondrial Fusion: Hit Validation in Malachite Green Assay;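 on inhibition: plate controls were DMSO wells with GTPase for no effect and protein-free buffer wells for full effect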
# Details: purified GTPase, malachite green phosphate release, A650; hits give high values
# From the text: The budding yeast S. cerevisiae is a powerful system to study mitochondrial fusion. Unlike other organisms, yeast cells without functional mitochondrial DNA (mtDNA) can be propagated and studied as long as they maintain a mitochondrial compartment and are provided with a fermentable carbon source. When mitochondrial fusion is blocked in yeast, mitochondrial tubules rapidly fragment and division continues unopposed. Under conditions where fusion is compromised in mammalian cells, nearly identical changes in mitochondrial structure have been observed. Thus, these findings indicate that steady state mitochondrial structure in cells is a characteristic and specific indicator of fusion activity. Mounting evidence has pointed to a connection between mitochondrial dynamics and apoptosis in mammalian cells. These studies indicate that in mammalian cells mitochondrial dynamics are more integrated into cellular processes than in yeast cells and have evolved not only to distribute the organelle but also to aid in the regulation of cellular homeostasis. Mitochondrial fusion proteins attenuate apoptosis by inhibiting the release of cytochrome c from mitochondria, in part by controlling cristae structures. Thus, small molecules that inhibit mitochondrial fusion may promote apoptosis and potentially act as novel chemotherapeutics and stimulation of apoptosis has become an attractive target of anti-cancer therapies. To identify inhibitors of mitochondrial division, we exploit the growth phenotypes of mitochondrial fusion-defective mutants. The temperature sensitive fusion alleles, such as fzo1-1 and mgm1-5, cause mitochondrial membranes to fragment in cells under non-permissive conditions and cells lose mtDNA, and are unable to grow in the presence of non-fermentable carbon source glycerol. Inhibiting mitochondrial division rescues growth. The hits were tested by the assay provider in a malachite green assay. NIH Chemical Genomics Center [NCGC] NIH Molecular Libraries Probe Production Centers Network [MLPCN] MLPCN Grant: MH081279 Assay Submitter (PI): Jodi M. Nunnari
# Malachite Green Reagent Malachite Green carbinol base- Aldrich 229105 Ammonium molybdate - Sigma A7302 For 100 mL Malachite Green reagent in 1N HCl 16 mL conc. HCL + 32 mL H20 = 48 mL 4N HCl 34 mg malachite green base into 40 mL 1N HCl (10 mL 4N HCl + 30 mL H20) 1 g ammonium molybdate in 15 mL 4N HCl Mix Solutions together. Bring up to […] with H2O. Filter using a 0.2 um tissue culture filter unit (has plastic bottle attached) store at 4 masculine C. (Avoid Glassware/Plastics washed in detergent. Mix solutions in 50 mL conical vials.) For 20 uL reaction volume 1.0 uL Test Drug or DMSO: Added first to each well […]: 25 mM Hepes/Pipes pH 7.0 (H/P) 2.0 uL: 50 mM MgCl2 (final 5mM) 2.32 uL: 1 M NaCl (with contributing protein salt, Final = 150mM) 13.4 uL per reaction. Can be mixed in larger volume (Mini Master Mix) 1.6 uL: Protein 7.5 uM or Protein Freezing Buffer. (Final = 0.6uM) After Protein Added to mini Master Mix, 15ul Total Master Mix added to each well with drug. 4 uL: 500 uM GTP (Final = 100uM), Dilute with 25 mM H/P, store on ice. 20 uL Total Volume Make Master Mix: (Calculate desired reactions and add a few for multi-channel pipetting volume). Multiply the number of desired reactions by 13.4 uL for total Mini Master volume. Multiply the number of desired reactions by 1.6 uL for total Protein volume. Mix, and keep on ice until added to wells. Add 15 uL of Master Mix to each reaction well, incubate with drug for 10 min. For Positive (No Drug) controls add 15 uL Master Mix to wells with only 1 uL DMSO. Make PFB (Protein Freezing Buffer) (no Protein) Master Mix. Multiply the number of desired reactions by 13.4 uL for total Mini Master volume. Multiply the number of desired reactions by 1.6 uL for total PFB volume. Mix, and keep on ice until added to wells Add 10 uL of PFBMaster Mix to each Phosphate Standards well, and 15 uL to each negative control well with DMSO. […]
row,SMILES,inhibition
1,O=[N+]([O-])c1ccc(S(=O)(=O)N2CCN(C3CCN(Cc4ccccc4)CC3)CC2)cc1,inactive
2,COc1ccc(-c2cc(C(=O)OC(C)C(=O)Nc3c(C)n(C)n(-c4ccccc4)c3=O)c3ccccc3n2)cc1 (stereo unspecified),inactive
3,CCOC(=O)c1c(NC(=O)COc2ccccc2F)sc2c1CC(C)(C)NC2(C)C,inactive
4,Cc1ccc(C)c(/C=C/C(=O)c2ccccc(=O)c2O)c1,73.2% (active)
5,NC(=O)c1cc(Cc2ccccc2)sc1NC(=O)c1ccco1,102% (active)
6,Cc1cccc(-c2nc(CS(=O)CC(=O)NC(C)CCc3ccccc3)c(C)o2)c1 (stereo unspecified),inactive
7,COc1ccc2ccccc2c1C(=O)/C=C\c1ccoc1,inactive
8,C=CCc1cc2c(oc(=O)c3ccccc32)c(C)c1O,inactive
9,c1ccc(-c2nnc3sc(-c4csc5c4CCCC5)nn23)cc1,99.9% (active)
10,O=C(COc1ccccc1-c1ccccc1)NCc1cccc(Cl)c1,inactive
11,CN(C(=O)C(Cl)Cl)c1ccc(OC(=O)c2ccco2)cc1,inactive
12,c1ccc(C(c2ccccc2)N2CCN(Cc3nnnn3C3CCCC3)CC2)cc1,inactive
13,Cc1sc(NC(=O)c2ccco2)nc1-c1ccccc1,inactive
14,Cc1cc(=O)oc2c(C(=O)/C=C\c3cccs3)c(O)ccc12,inactive
15,O=C(/C=C/c1ccco1)c1ccc(NC(=O)C23CC4CC(CC(C4)C2)C3)cc1,80.4% (active)
16,Nc1nc(Nc2cccc(Cl)c2)nc(NCc2ccco2)c1[N+](=O)[O-],inactive
17,C=CCSc1nc(N)c(C#N)c(-c2ccc(C)cc2)c1C#N,inactive
18,COc1ccc(/C=C/C(=O)N2CCCc3ccccc32)c(OC)c1,inactive
19,CC(=O)Nc1cccc(C(=O)/C=C/c2ccc(Br)cc2)c1,inactive
20,O=C(/C=C/c1cccs1)N1CCC2(CC1)Oc1ccc(Cl)cc1C(=O)C21CC(c2cccnc2)=NO1 (stereo unspecified),inactive
21,O=C(Nc1cccc(-c2nc3ccccc3s2)c1)c1cccs1,inactive
22,O=C(/C=C/c1ccc(Cl)cc1)N(c1ccccn1)C1CCCCC1,inactive

row,SMILES,inhibition
1,Cc1cc(C)nc(NC(=O)/C=C/c2ccccc2Cl)c1,inactive
2,O=[N+]([O-])c1ccccc1SN(Cc1ccccc1)c1ccccn1,inactive
3,C/C(=N\NC(=O)COc1ccccc1-c1ccccc1)c1ccccn1,71.6% (active)
4,O=c1c2ccccc2nc(/C=C/c2cccnc2)n1Cc1ccccc1,inactive
5,CC(=O)c1cccc(NC(=O)c2ccc(-c3ccccc3[N+](=O)[O-])o2)c1,inactive
6,Cc1ccc(S(=O)(=O)NC23CC4CC(CC(C4)C2)C3)cc1,inactive
7,Cc1ccc(SCCNS(=O)(=O)c2ccc3c(c2)OCCO3)cc1,inactive
8,CC(/C=N/NC(=O)CSc1nnc(SCc2ccccc2)s1)=C\c1ccco1,inactive
9,C#CCOc1ccc(/C=C2\SC(=S)N(Cc3cccnc3)C2=O)cc1,inactive
10,O=C(Nc1nnc(-c2ccccc2)o1)c1cc(-c2cccs2)nc2ccccc12,inactive
11,O=C1N=C(N2CCN(c3ccccc3)CC2)S/C1=C/c1cccs1,inactive
12,COc1ccccc1N1CCN(C(=O)c2cc(=O)c3c(C)cc(C)cc3o2)CC1,inactive
13,O=c1oc2cc(O)c(Cl)cc2c2ccccc12,inactive
14,O=c1c2ccccc2sn1-c1cc(S(=O)(=O)N2CCOCC2)ccc1N1CCCC1,103% (active)
15,CCSc1nnc(NC(=O)c2ccccc2C)s1,inactive
16,CC(C)c1nc2sc3c(=O)[nH]c(=S)[nH]c3c2c2c1CCC2,104% (active)
17,O=C(NCc1ccc2c(c1)OCO2)c1ccc(-c2ccc(Cl)cc2)o1,inactive
18,Cc1ccc2c(nc3s/c(=C\c4ccc(-c5ccccc5C(=O)O)o4)c(=O)n32)c1C,86.5% (active)
19,Cc1ccccc1Nc1nc(N)nc(CSc2nc3ccccc3s2)n1,inactive
20,C=C(C)Cn1c(N2CC(C)CC(C)C2)nc2c1c(=O)[nH]c(=O)n2C (stereo unspecified),inactive
21,Cc1cc(-c2ccc(C)c(S(=O)(=O)NCc3ccc(Br)cc3)c2)on1,inactive
22,O=C(CCNC(=O)c1ccccc1Cl)Nc1ccc(Cl)c(C(F)(F)F)c1,inactive

row,SMILES,inhibition
1,CCNc1ccc(Br)cc(C(=O)/C=C/c2ccc(Cl)cc2)c1=O,100% (active)
2,COC(=O)c1sc2nc(C)nc(SCC(=O)C(C)(C)C)c2c1C,inactive
3,N#CC(Sc1ccccn1)c1ccc(Cl)cc1 (stereo unspecified),65.5% (active)
4,O=C(CN1CCN(c2ccccn2)CC1)Nc1ccccc1,inactive
5,CCC(C)N1C(=O)S/C(=C/c2ccc(N3CCOCC3)cc2C)C1=O (stereo unspecified),inactive
6,Cc1ccc(N=C2NC(=O)/C(=C\c3ccsc3)S2)c(C)c1,inactive
7,Cc1nc(CS(=O)(=O)c2ccccc2)cc(Sc2ccc(Cl)cc2Cl)n1,inactive
8,CC(CCc1ccccc1)NC(=O)/C=C/c1ccc(F)cc1 (stereo unspecified),inactive
9,COC(=O)c1cc2c(ccn2-c2ccc(F)cc2)n1Cc1ccc(OC(C)=O)cc1,inactive
10,O=C(c1cc(S(=O)(=O)N2CCN(c3ccccc3)CC2)ccc1Cl)N1CCCCCCC1,inactive
11,O=c1c2cc(N3CCOCC3)ccc2[nH]c(=S)n1CCc1ccccc1,inactive
12,Cc1cccn2c(=O)c(/C=C(\C#N)C(=O)NCc3ccco3)c(N3CCCCC3)nc12,inactive
13,Nc1c(-c2ccccc2)c(CSc2nc3ccccc3[nH]2)nn1-c1ccc(Cl)cc1,inactive
14,Cc1ccc(C(=O)c2c(NC(=O)c3ccccc3C)sc(C)c2C)cc1,inactive
15,CS/C(=N\S(=O)(=O)c1cccs1)Nc1ccc(Br)cc1F,inactive
16,N#C/C(=C\c1cn[nH]c1-c1ccc(Cl)cc1)C(=O)NCc1ccccc1,inactive
17,O=C1/C(=C\c2ccc(O)c(O)c2)SC(=S)N1Cc1ccccc1,94.2% (active)
18,O=C(Nc1cccc(Br)c1)c1ccccc1-c1ccccc1,inactive
19,Cc1ccc(Cl)cc1N1CCN(C(=O)c2noc(C)c2[N+](=O)[O-])CC1,inactive
20,CNC(=O)c1ccsc1NC(=O)C1CCN(S(=O)(=O)c2ccc(Cl)s2)CC1,inactive
21,CC1=C(C(=O)OCc2ccccc2)C(/C=C/c2ccccc2)N2C(=O)CCSC2=N1 (stereo unspecified),inactive
22,O=C(/C=C/c1ccccc1Cl)c1ccccc(=O)c1O,77.4% (active)

row,SMILES,inhibition
1,CCCCSc1nnc(-c2ccc(C)cc2)c2ccccc12,inactive
2,COC(=O)c1c(NC(=O)c2ccc(C)o2)sc2c1CCCCC2,inactive
3,Cc1nc(NCc2ccccn2)c2c3c(sc2n1)CCCC3,inactive
4,O=C(c1cc(COc2cccc3cnccc23)on1)N1CCC(c2ccccc2Cl)C1 (stereo unspecified),inactive
5,COc1ccc(C(=O)Nc2cc3c(cc2N2CCCCC2)n(C)c(=O)n3C)cc1OC,inactive
6,CCOC(=O)c1c(NC(=O)c2ccccc2Cl)sc2c1CCc1ccccc1-2,102% (active)
7,CC(Oc1cccc(Cl)c1)C(=O)Nc1cc(Cl)ccc1N1CCOCC1 (stereo unspecified),inactive
8,COc1cc(/C=C2\SC(N3CCCCC3)=NC2=O)cc(OC)c1OC,inactive
9,CN(CCOc1ccccc1)CC(=O)Nc1ccc([N+](=O)[O-])cc1Cl,inactive
10,COc1cccc(-c2nnc(NC(=O)c3ccc4ncsc4c3)o2)c1,inactive
11,N#Cc1c(NC(=O)c2ccc(Cn3cc(Br)cn3)o2)sc2c1CCCCCC2,97.3% (active)
12,Cn1c2ccccc2c2c(C(=O)N3CCN(c4ccccc4)CC3)cn(C3CCCC3)c(=O)c21,inactive
13,O=C(c1cn(Cc2ccccc2)nc1-c1ccc(Cl)cc1)N1CCN(c2ccccn2)CC1,inactive
14,COc1cccc(C(Nc2ccccn2)c2c(NC(=O)c3ccco3)sc(C)c2C)c1 (stereo unspecified),inactive
15,O=C(NCC1(c2ccccc2)CCCC1)c1ccccc1Br,inactive
16,Cc1csc(NC(=O)C(C)Oc2ccc(Br)cc2)n1 (stereo unspecified),inactive
17,CC(CNc1nc2ccccc2n2cnnc12)c1ccccc1 (stereo unspecified),inactive
18,O=C(/C=C/c1ccccc1Cl)c1ccc[nH]1,inactive
19,COc1ccc(C2=NOC(Cn3nc(C(=O)NCc4ccco4)cc3-c3ccccc3)C2)cc1 (stereo unspecified),inactive
20,COc1ccccc1C1CC(c2ccc(Br)cc2)=NN1C(=O)c1cccnc1 (stereo unspecified),inactive
21,COc1ccc(C(=O)CSc2ccc(-c3ccc(C)cc3)nn2)cc1,inactive
22,O=C(COc1cc2oc(=O)cc(-c3ccccc3)c2cc1Cl)NCc1ccccn1,inactive

row,SMILES,inhibition
1,O=C(Nc1ccccc1N1CCCC1)c1ccc2ccccc2c1,inactive
2,Cc1c(C(=O)O)cccc1-c1ccc(/C=N/Nc2ccc(Br)cc2)o1,inactive
3,Oc1c(Cl)cc(Cl)c2cccnc12,86% (active)
4,COC(=O)[C@@]12CCCCN1[C@H](c1ccc(-c3ccc(OC)cc3)c(OC)c1)[C@@H]1C(=O)N(C)C(=O)[C@@H]12,inactive
5,O=C(CCc1ccc(Oc2cc([N+](=O)[O-])cc([N+](=O)[O-])c2)cc1)Nc1cccc(Cl)c1,inactive
6,CCOc1ccc2nc(NC(=O)Nc3cccs3)sc2c1,inactive
7,O=C(Nc1cccc(-c2nnc(-c3ccccc3)o2)c1)c1ccc(Br)o1,inactive
8,COc1ccc(-c2nn(-c3ccccc3)cc2/C=N/Nc2ccc3ccccc3n2)cc1OC,inactive
9,Cc1c(Cl)c([N+](=O)[O-])nn1Cc1ccc(C(=O)Nc2ccc(Cl)cn2)o1,inactive
10,CNC(=O)c1ccsc1NC(=O)c1ccccc1,inactive
11,N#Cc1c(NC(=O)C2CC2)sc2c1CCCCC2,inactive
12,C=CCc1c(C)nc(-c2ccccc2)nc1Nc1ccc(O)cc1,inactive
13,COc1ccc(N=Nc2nc(-c3ccccc3)c(-c3ccccc3)[nH]2)cc1,inactive
14,Cc1cccc(C(=O)N(Cc2nc3ccccc3c(=O)[nH]2)C2CCCCC2)c1,inactive
15,CCCCCCSc1ccc([C@@H]2[C@@H]3C(=O)N(C)C(=O)[C@@H]3[C@]3(C(=O)OC)CCCCN23)cc1OC,inactive
16,O=C(Nc1ccc(O)c2c(=O)cc(-c3cccc(Cl)c3)oc12)c1ccccc1Cl,inactive
17,O=C(Nc1nc(-c2cccs2)cs1)c1cccc(S(=O)(=O)N2CCCCC2)c1,inactive
18,O=C(Nc1nc(-c2ccncc2)cs1)C1c2ccccc2Oc2ccccc21,inactive
